# Results reported in PubChem BioAssay (NCI).
# About 83,000 compounds went through this panel and 20% of them were active in at least one assay; those are over-represented in the sample as a whole.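 Growth was measured after 48 h exposure to one concentration of compound in 96-well plates. Values under 10 count as active.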 Values without a mark were called inactive. Calls of active or inactive are those of the source.
# Tested on: UACC-257 melanoma
# Assay: NCI-60 one-dose screen, 48 h (100 = growth as untreated, 0 = no growth, -100 = all killed)
# Conditions: 10 µM unless noted
row,Structure (SMILES),growth
1,CCCCCCCn1cc2c(NCCc3ccccc3)ncnc2n1,102%
2,COc1ccc(-c2nc3cc(Cl)c(Cl)cc3n2CC(=O)N=Nc2c(O)[nH]c3ccc(OC)cc23)cc1,87.9%
3,CN1CCN(Cc2ccc(NC(=O)c3cncc(C#Cc4cnn5cccnc45)c3)cc2C(F)(F)F)CC1,44.5%
4,Cc1cc(C)c(N2C(=O)CC(Nc3ccc(Cl)cc3Cl)C2=O)c(C)c1 (configuration not stated),103%
5,CC(=O)Nc1cccc(Nc2nc(N[C@@H](C)c3ccccc3)c3ccccc3n2)c1,55.3%
6,COc1cc(-c2nn(C(C)(C)C)cc2-c2ccnc(NCCCNS(=O)(=O)c3cccc(F)c3)n2)ccc1Cl,97.4%
7,NC(=O)c1cccc(-n2ccc3cc(NC(=O)Nc4ccc(N5CCOCC5)c(C(F)(F)F)c4)ccc32)n1,35.7%
8,O=S(=O)(Nc1cccc2ccccc12)c1ccc(-c2cnc(C3CC3)o2)cc1,69%
9,CCOC(=O)c1c(N)c(C#N)cn1-c1cc(OC)c(OC)c(OC)c1,111%
10,COc1ccc([C@H]2c3[nH]c4ccccc4c3C[C@H]3C(=O)N(C4CCN(Cc5c(Cl)cccc5Cl)CC4)CC(=O)N23)c(OC)c1,116%
11,COc1ccc2c(c1)c(-c1cc(N)n3nc(-c4cn(C)c5ccc(OC)cc45)cc3n1)cn2C,110%
12,COc1cc2c(cc1OC)C(Sc1ccc(C)cc1)c1c(nc(N)c(C#N)c1N)O2 (configuration not stated),-35.2% (active)
13,C[C@@H](Nc1c(C#N)cnc2ccc(-c3cnc(Cl)c(NS(C)(=O)=O)c3)cc12)c1ccccc1,14.8%
14,Cc1ccc(NC(=O)N[C@@H](Cc2cc(F)cc(F)c2)C(=O)NC2C(=O)N3C[C@H](O)C[C@H]3C(=O)N3CCCC[C@H]3C(=O)N[C@@H](CO)C(=O)N3C[C@H](C)C[C@H]3C(=O)O[C@H]2C)c(F)c1 (some centres not stated),25.4%
15,O=C(NCc1ncc[nH]1)c1ccc(-c2nc3ccc4[nH]ncc4c3c3c2CCCC3)cc1,27%
16,CCO/C=N/C1=C(C#N)C(c2ccc(F)cc2)c2sc3c(C)cccc3c2O1 (configuration not stated),69%
17,c1cn2c(ccc3nc(-c4cn[nH]c4)c4c(c32)CCCC4)n1,63.5%
18,O=c1[nH]c2ccccc2cc1CSc1ccccc1Nc1nccc(-c2ccc(Cl)cc2)n1,104%
19,Cn1ccnc1C(=O)/C=C/c1ccc(NC(=O)c2c(F)c(F)c(F)c(F)c2F)cc1,113%
20,Cc1noc(C)c1CSc1nc2ccccc2n1-c1ccccc1,110%
21,Cn1cc(CNc2nc3ccc(OC/C(=C/F)CN)cc3o2)ccc1=O,111%
22,CC(C)(C)CC(C)(C)n1nnnc1C(Nc1nccs1)c1cc2cccc3ccc4cccc1c4c32 (configuration not stated),104%
23,COc1ccc(/C(N)=N/C(N)=N/c2nc3ccccc3s2)cc1,98.5%
24,COc1ccc(-c2nn(-c3ccc(S(C)(=O)=O)cc3)cc2/C=N/O)cc1,104%
25,CCOc1cccc(-c2nc3sccn3c2-c2ccnc(S(C)(=O)=O)n2)c1,91.1%
26,O=C(c1ccc(Cl)cc1)C1[C@H](c2ccc(Cl)cc2)[C@@H](c2ccccc2)NC12C(=O)Nc1ccccc12 (some centres not stated),75.2%

# Tested on: M14 melanoma
# Assay: as above
# Conditions: 10 µM unless noted
row,Structure (SMILES),growth
1,CC(C)(C)n1cc(-c2ccnc(NCCCNS(=O)(=O)c3cccc(F)c3)n2)c(-c2ccc(Cl)c(O)c2)n1,94.9%
2,COc1cccc2cc(-c3cc4ccccc4[nH]3)/c(=N\NC(=O)c3ccc(Cl)cc3)oc12,31.9%
3,Nc1nc(Nc2ccccc2SSc2ccccc2Nc2nc(N)nc(-c3ccc4ccccc4c3)n2)nc(-c2ccc3ccccc3c2)n1,95%
4,O=C(CN1CCN(c2cc(=O)n(-c3ccccc3)c3ccccc23)CC1)Nc1nc(-c2ccccc2)cs1,69.7%
5,CC(=O)Nc1cccc(Nc2nc(N[C@H](C)c3ccccc3)c3ccccc3n2)c1,58.7%
6,CNC1CCc2c(sc(NC(=O)c3ccc(C(C)(C)C)cc3)c2C(N)=O)C1 (configuration not stated),52.8%
7,COc1cc(OC)cc(C(=O)Nc2cccc(C#Cc3cccc4[nH]nc(N)c34)c2)c1,-2.56% (active)
8,COc1ccccc1-n1cc(C#N)c(N)c1C(=O)c1ccc(Br)cc1,42.3%
9,Nc1nc(-c2cccc([N+](=O)[O-])c2)c(N=Nc2ccccc2)s1,57.7%
10,COc1ccc(-c2nc3ccc(-c4nnc(SCC(=O)Nc5ccc(C(=O)/C=C/c6ccc(Cl)cc6)cc5)o4)cc3[nH]2)cc1,105%
11,CCCCCCCn1cc2c(NCCc3ccccc3)ncnc2n1,100%
12,COc1ccc(-c2nc3cc(Cl)c(Cl)cc3n2CC(=O)N=Nc2c(O)[nH]c3ccc(OC)cc23)cc1,56.8%
13,CN1CCN(Cc2ccc(NC(=O)c3cncc(C#Cc4cnn5cccnc45)c3)cc2C(F)(F)F)CC1,-43.9% (active)
14,Cc1cc(C)c(N2C(=O)CC(Nc3ccc(Cl)cc3Cl)C2=O)c(C)c1 (configuration not stated),103%
15,CC(=O)Nc1cccc(Nc2nc(N[C@@H](C)c3ccccc3)c3ccccc3n2)c1,-10.7% (active)
16,COc1cc(-c2nn(C(C)(C)C)cc2-c2ccnc(NCCCNS(=O)(=O)c3cccc(F)c3)n2)ccc1Cl,80%

row,Structure (SMILES),growth
1,NC(=O)c1cccc(-n2ccc3cc(NC(=O)Nc4ccc(N5CCOCC5)c(C(F)(F)F)c4)ccc32)n1,16.7%
2,O=S(=O)(Nc1cccc2ccccc12)c1ccc(-c2cnc(C3CC3)o2)cc1,14.5%
3,CCOC(=O)c1c(N)c(C#N)cn1-c1cc(OC)c(OC)c(OC)c1,109%
4,COc1ccc2c(c1)c(-c1cc(N)n3nc(-c4cn(C)c5ccc(OC)cc45)cc3n1)cn2C,111%
5,C[C@@H](Nc1c(C#N)cnc2ccc(-c3cnc(Cl)c(NS(C)(=O)=O)c3)cc12)c1ccccc1,4.3% (active)
6,Cc1ccc(NC(=O)N[C@@H](Cc2cc(F)cc(F)c2)C(=O)NC2C(=O)N3C[C@H](O)C[C@H]3C(=O)N3CCCC[C@H]3C(=O)N[C@@H](CO)C(=O)N3C[C@H](C)C[C@H]3C(=O)O[C@H]2C)c(F)c1 (some centres not stated),58.4%
7,CCO/C=N/C1=C(C#N)C(c2ccc(F)cc2)c2sc3c(C)cccc3c2O1 (configuration not stated),3.68% (active)
8,c1cn2c(ccc3nc(-c4cn[nH]c4)c4c(c32)CCCC4)n1,32.1%
9,O=c1[nH]c2ccccc2cc1CSc1ccccc1Nc1nccc(-c2ccc(Cl)cc2)n1,108%
10,Cc1noc(C)c1CSc1nc2ccccc2n1-c1ccccc1,104%
11,CC(C)(C)CC(C)(C)n1nnnc1C(Nc1nccs1)c1cc2cccc3ccc4cccc1c4c32 (configuration not stated),111%
12,COc1ccc(/C(N)=N/C(N)=N/c2nc3ccccc3s2)cc1,81.4%
13,COc1ccc(-c2nn(-c3ccc(S(C)(=O)=O)cc3)cc2/C=N/O)cc1,109%
14,CCOc1cccc(-c2nc3sccn3c2-c2ccnc(S(C)(=O)=O)n2)c1,94.4%
15,O=C(c1ccc(Cl)cc1)C1[C@H](c2ccc(Cl)cc2)[C@@H](c2ccccc2)NC12C(=O)Nc1ccccc12 (some centres not stated),50.2%
